In the library only some 1.4% were active in any assay of this set; here they are far more common.
FAS TE block – FAS thioesterase (human) inhibition; actives 0.67% (n = 360,000); P49327; inhibition, % at 15 µM; recombinant FAS-TE, OMFH fluorogenic substrate, fluorescence endpoint;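 active = compounds whose normalised, plate-corrected inhibition of enzyme fluorescence in the single-dose primary screen is 50% or more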;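 also: 0% = DMSO with enzyme and 100% = substrate without enzyme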
APOBEC3A inh – blocks human APOBEC3A ssDNA deamination | actives 0.41% (n = 330,000) | inhibition, % at 20 µM | AID 493011 | recombinant A3A, FAM/TAMRA ssDNA deamination fluorescence;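 active = at least 40% inhibition at 20 µM here, with at most 30% in a related deaminase screen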;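 also: plate controls were A3A with DMSO for no effect and wells lacking A3A enzyme for full effect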
NPR2 activator – GC-B (human) receptor activation; HEK293-GC-B cells, CNP EC30, cGMP TR-FRET; 0% at EC30 CNP, 100% saturating CNP; activation, % at 10 µM; P20594; actives 0.11% (n = 370,000);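 active = activation at 10 µM reaching about 35% in either raw or pattern-adjusted values, limit read from the data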
A3G deaminase – APOBEC3G (human) deaminase inhibition; Q9HC16; recombinant A3G, ssDNA deamination FAM/TAMRA fluorescence; inhibition, % at 20 µM; actives 0.28% (n = 330,000);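 active = inhibition of at least 40% at 20 µM, with no more than 30% in the related APOBEC3A deaminase screen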;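 also: plate controls were DMSO wells with A3G for no effect and wells lacking A3G enzyme for full effect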
NPR1 activator – GC-A (human) enzyme activation; HEK293 GC-A cells, cGMP TR-FRET, EC30 ANP; 0% at EC30 ANP, 100% saturating ANP; AID 1671463; P16066; activation, % at 10 µM; actives 0.14% (n = 370,000); in the data active = activation above about 40%
Target sequence (P16066 whole entry, looked up): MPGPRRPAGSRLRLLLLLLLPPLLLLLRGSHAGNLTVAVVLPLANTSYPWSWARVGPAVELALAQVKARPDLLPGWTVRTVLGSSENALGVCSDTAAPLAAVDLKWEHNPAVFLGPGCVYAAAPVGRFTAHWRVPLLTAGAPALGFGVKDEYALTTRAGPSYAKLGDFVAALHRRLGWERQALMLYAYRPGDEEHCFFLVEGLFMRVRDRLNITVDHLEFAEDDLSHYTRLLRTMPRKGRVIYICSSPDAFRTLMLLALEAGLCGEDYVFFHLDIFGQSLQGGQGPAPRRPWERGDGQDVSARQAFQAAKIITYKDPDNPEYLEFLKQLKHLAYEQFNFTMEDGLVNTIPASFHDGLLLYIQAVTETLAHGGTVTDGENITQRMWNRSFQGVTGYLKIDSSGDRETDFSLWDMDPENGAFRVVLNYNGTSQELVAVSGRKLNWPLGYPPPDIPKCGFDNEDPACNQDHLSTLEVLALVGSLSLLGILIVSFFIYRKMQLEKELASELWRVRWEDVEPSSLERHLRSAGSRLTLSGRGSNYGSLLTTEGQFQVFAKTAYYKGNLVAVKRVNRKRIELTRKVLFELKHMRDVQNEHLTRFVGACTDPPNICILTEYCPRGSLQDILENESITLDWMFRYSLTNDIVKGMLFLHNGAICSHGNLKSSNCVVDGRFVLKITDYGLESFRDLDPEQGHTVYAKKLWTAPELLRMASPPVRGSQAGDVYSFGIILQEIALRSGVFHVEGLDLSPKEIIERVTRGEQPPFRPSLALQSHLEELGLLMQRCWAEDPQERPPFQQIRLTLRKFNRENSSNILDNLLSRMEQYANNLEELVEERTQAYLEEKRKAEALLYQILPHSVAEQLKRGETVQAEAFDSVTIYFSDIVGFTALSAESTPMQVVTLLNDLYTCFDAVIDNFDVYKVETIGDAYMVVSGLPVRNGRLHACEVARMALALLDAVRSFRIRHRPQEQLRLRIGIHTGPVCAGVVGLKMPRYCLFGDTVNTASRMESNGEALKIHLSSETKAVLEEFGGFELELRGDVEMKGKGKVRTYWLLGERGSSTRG
A3A conf – APOBEC3A (human) deaminase inhibition, confirmed. shares compounds with APOBEC3A inh. recombinant A3A, ssDNA deaminase UDG fluorescence assay. inhibition, % at 20 µM. actives 63% (n = 1,400). AID 493151;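 active = inhibition reaching a set limit, 80% of the first screen's cutoff, at 20 µM in any replicate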;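 also: plate controls were DMSO wells with A3A for no effect and wells lacking A3A enzyme for full effect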
UDG A3A counter – counter-screen for APOBEC3A inhibitors: UDG | 1,000 tested, under 10 active | UDG counterscreen, FAM/TAMRA uracil oligo fluorescence | AID 504714 | inhibition, % at 20 µM | shares compounds with APOBEC3A inh; call rule not given here
The depositor's hits bear a star; · = no result given.

SMILES | FAS TE block | APOBEC3A inh | NPR2 activator | A3G deaminase | NPR1 activator | A3A conf | UDG A3A counter
COc1ccc(S(=O)(=O)/N=C2/NC(=O)/C(=C/c3ccco3)S2)cc1 | -4.7 | 46.4* | 3.0 | 21.0 | 1.2 | 23.7* | -5.1
CC(C)(C)c1ccc(CCC2OCC(C[N+]3(C)CCOCC3)O2)cc1 (stereo not drawn) | 9.4 | 45.1* | -1.0 | 19.1 | 4.1 | 72.6* | -1.5
O=C(C1=C[C@H](c2coc3ccccc3c2=O)C[C@H](OCCCCO)O1)N1CCN(Cc2ccccc2)CC1 | -8.5 | 75.6* | 1.9 | -10.1 | -1.1 | 4.9 | 5.5
CCOCc1cnc(C)nc1NCC(=O)c1c(C)[nH]c2ccc(OC)cc12 | -3.4 | 54.9* | 3.6 | 21.2 | -1.6 | 79.8* | 2.0
CS(=O)(=O)c1ccc(Cl)c(C(=O)NCC2CCCCC2)c1 | -5.4 | 13.5 | 1.5 | -0.6 | 2.6 | · | ·
CC(=O)OC(COC1C[C@@H]2CC[C@@]1(C)C2(C)C)C[N+]1(C)CCCCC1 (stereo partly drawn) | 0.8 | 48.1* | -0.4 | 15.2 | 5.2 | 70.4* | -2.8
O=C(O)c1ccc(CSc2n[nH]c(-c3ccco3)n2)cc1 | -6.9 | 84.9* | -2.3 | 25.9 | 0.0 | 59.1* | 0.6
CCC1N=C(SC)NC(C)=C1C(=O)c1ccccc1 (stereo not drawn) | -2.4 | 47.9* | 6.0 | 18.9 | 6.0 | 34.8* | -2.7
CC1(CC(=O)N/N=C/c2cc([N+](=O)[O-])c(O)cc2O)OCCO1 | -3.3 | 48.0* | 2.6 | 21.3 | 1.6 | 49.0* | 4.5
CSc1ccccc1NC(=O)CN(C)CC(=O)c1[nH]c(C)c(C(C)=O)c1C | -3.2 | 67.8* | -0.6 | 19.5 | -0.6 | 50.2* | -0.6
CCCC[n+]1c2ccccc2cc2ccccc21 | -5.7 | 55.1* | 3.2 | 21.1 | 7.0 | 47.7* | -2.4
Cc1nc2ccc(NC(=O)c3cc(Cl)ccn3)cc2s1 | -2.6 | 49.3* | -4.1 | -2.1 | -1.8 | 23.2 | 0.0
COc1cc(/C=N\NC(=O)c2ccc(Cl)cc2)ccc1Oc1ccc([N+](=O)[O-])cn1 | 16.9 | 48.0* | 0.9 | 14.9 | -4.1 | 62.8* | -1.4
O=C(Nc1nc2c(Br)cccc2s1)c1ccc2c(c1)OCCO2 | · | · | -20.2 | · | 23.1 | · | ·
CCOc1cc(OCC)cc(C(=O)N2CCC[C@@H]2C(=O)N2CCC[C@@H]2C(=O)NCc2cccc(OC)c2)c1 | · | · | -4.2 | · | 2.4 | · | ·
Cc1cccc(/C=N/n2c(-c3ccco3)n[nH]c2=S)c1 | -3.5 | -5.4 | -3.6 | 35.0 | 4.2 | · | ·
NS(=O)(=O)c1ccc(CCNC(=O)CCS(=O)(=O)c2ccc(Br)cc2)cc1 | -3.6 | 45.7* | 2.6 | 24.4 | -1.6 | 40.3* | ·
CC(=O)Oc1cccc(/C=c2\sc3nc(-c4ccco4)nn3c2=O)c1 | -10.2 | 39.8 | -6.8 | 17.4 | 1.1 | · | ·
CCOC(=O)N1CCN(C(=O)C[C@H]2C[C@@]3(C(=O)OC)C(=C[C@H](C(C)(C)C)O[C@@H]3C)N(Cc3ccco3)C2=O)CC1 | · | · | -1.1 | · | -5.0 | · | ·
COC[C@H]1CCCN1c1ccc2c(c1)O[C@@H]1CCN(C1)S2(=O)=O | · | · | 5.2 | · | 1.0 | · | ·
C[N+]1(C2CCC3CCC2C3O)CCCC1 (stereo not drawn) | -9.4 | 40.7* | 3.6 | 26.3 | 0.8 | 67.1* | 6.2
CCOC(=O)N1C(=O)C[C@](Sc2ccc(OC)cc2)(C(=O)N2CCN(C(C)=O)CC2)[C@H]1c1ccc(OC)cc1 | · | · | 0.8 | · | -3.2 | · | ·
C=CCN1CCc2nc(N)sc2CC1 | -11.4 | · | 2.3 | · | 2.1 | · | ·
CCCC(=O)Nc1nn(C)c2nc3cc(C)ccc3cc12 | · | -2.5 | · | -5.7 | · | · | ·
O=C(NCCc1c[nH]c2ccccc12)OCc1cn(-c2ccc(F)cc2F)nn1 | · | · | 13.2 | · | -0.9 | · | ·
SMILES | FAS TE block | APOBEC3A inh | NPR2 activator | A3G deaminase | NPR1 activator | A3A conf | UDG A3A counter
O=C1C=C(O)c2c(O)cc(O)c(O)c2C1=O | 3.0 | 83.4* | -8.7 | 8.2 | -12.2 | 76.0* | ·
Cc1ccc(NC(=O)OCCCN2C(=O)CCC23CCC(C)CC3)cc1 (stereo not drawn) | · | · | -6.6 | · | 0.8 | · | ·
CCCCC[n+]1cccc2c3ccccc3ccc21 | -3.5 | 54.8* | -6.9 | 22.9 | 14.4 | 72.5* | -2.1
COc1ccc(C(=O)N/C(=C\c2cccc([N+](=O)[O-])c2)C(=O)Nc2cccc(C(=O)O)c2)cc1 | 49.1 | 1.2 | 0.2 | 3.2 | -4.2 | · | ·
Cc1cc(O)c(NC(=O)c2cc([N+](=O)[O-])ccc2Cl)cc1C | 37.9 | 1.0 | 1.9 | -6.7 | -2.7 | · | ·
O=C(NCCc1c[nH]c2ccccc12)OCc1cn(Cc2ccc(F)cc2F)nn1 | · | · | 2.0 | · | 0.3 | · | ·
CC(=O)Nc1cc(C(=O)O)ccc1S(=O)(=O)c1ccc(C)cc1 | -7.7 | 2.7 | -4.6 | -8.1 | -0.8 | · | ·
O=C(OCC#CCSc1nnc(-c2cccc3ccccc23)o1)c1ccsc1 | · | · | -2.5 | · | 0.0 | · | ·
CCCCCCCC[n+]1c(C)n(-c2ccccc2)c2ccc(NC(C)=O)cc21 | -12.6 | 41.6* | 1.1 | 13.5 | 4.0 | 69.9* | -3.3
COc1ccc(NC(=S)NCCCN2CCCC2)cc1 | -2.1 | 40.9* | -7.3 | -1.9 | -0.2 | -7.7 | -0.3
C[n+]1ccccc1/C=C/c1ccc(F)c(F)c1 | -1.5 | 52.7* | 2.1 | 16.8 | 7.5 | 55.1* | ·
CC(C)C1=CC2C3C(=O)N(c4ccccc4)C(=O)C3C1C(=O)C2(C)O (stereo not drawn) | · | · | -5.5 | · | 0.5 | · | ·
COC(=O)CN1CCN(C(=O)c2csc3ccccc23)CC1 | · | · | -8.4 | · | 2.1 | · | ·
CCc1nc(-c2ccc(C)nc2OC)no1 | -9.1 | 67.1* | -11.1 | 18.9 | -4.7 | 62.3* | 1.2
CCN1C(=NCC(C)C)N[C@@H](c2cccc(C(F)(F)F)c2)C(C(=O)OC)=C1C | -5.7 | 59.2* | -20.2 | 10.0 | -15.4 | 61.3* | ·
CN(N=Cc1ccccc1O)C(=O)c1ccccc1N | · | · | -7.9 | · | 0.4 | · | ·
Cc1cc(C)c(CSc2ncnc3nc[nH]c23)c(C)c1 | -3.3 | 52.6* | 6.8 | 9.4 | 0.1 | 10.1 | ·
CCCCC1CCC(C(=O)OC(C)C(=O)Nc2ccc(NC(C)=O)cc2)CC1 (stereo not drawn) | -1.9 | 49.0* | 6.7 | 16.0 | -4.5 | 5.4 | ·
O=C(COC(=O)c1ccc(F)c(S(=O)(=O)N2CCOCC2)c1)Nc1ccc2[nH]c(=O)[nH]c2c1 | -7.8 | 42.4* | 4.1 | 15.4 | 1.4 | 41.5* | -2.0
Cc1ccc(NC(=O)C2CCN(C(=O)c3cccs3)CC2)c(C)c1 | -2.6 | 44.5* | 4.0 | 14.0 | 1.4 | 67.4* | -0.5
COP1(=O)CCOCC[C@H](CC(C)C)NC(=O)[C@H](CC(C)C)N1 (stereo partly drawn) | · | · | -6.5 | · | 0.4 | · | ·
COc1ccc2cc3cc(C(=O)N4CCN(C5CCCCC5)CC4)oc3nc2c1 | 0.2 | 3.1 | · | 0.3 | · | · | ·
